We go through 40 compounds from PubChem BioAssay (Tox21).

Each structure is given as a SMILES string. Results filed as inconclusive are left out. Entries that show only a call come without a potency. Activity calls are given as the source filed them. Calls come from the whole dose curve; as a rule, active = well fitted activation curve with a large enough effect in the repeat runs; inconclusive = weak or mixed curves; inactive = flat fitted curve, though single readings scatter.

A short description of the experiment: A CellTox Green Cytotoxicity Assay to monitor cytotoxicity in HEK293 cells - 24 hour (AID 1224875). Note: nearly all actives have a fitted effect of over 45% in size. To be noted: CellTox Green fluorescence; series mostly up to 76.8 µM. The source says:
National Center for Advancing Translational Sciences [NCATS]
NIH Chemical Genomics Center [NCGC]
U.S. Environmental Protection Agency [EPA]
National Institutes of Environmental Health Sciences [NIEHS]
National Toxicology Program [NTP]
Cell-based models are critical for drug discovery. Determining the natural cytotoxic effects resulting from test compounds is an essential research activity. A CellTox Green Cytotoxicity Assay to monitor cytotoxicity in real time of continues cell culture during 40 hours of the compound treatment was used to screen Tox21 10K library compounds in Hek293 cells. CellTox Green Cytotoxicity Assay is a nonlytic, homogeneous, biofluorescent method to measure cytotoxicity in cell culture after experimental manipulation. The assay system uses a proprietary asymmetric cyanine dye that is excluded from viable cells but preferentially stains the dead cell's DNA. […] Viable cells produce no appreciable increases in fluorescence. Therefore, the fluorescence signal produced by the binding interaction with dead cell DNA is proportional to cytotoxicity.
The mixture of Hek293 cell suspension and reagents were dispensed at 600cells/6 ul/well in 1536-well tissue culture treated black solid bottom plates using a Multidrop dispenser. After the assay plates were incubated at a 37 C/5% CO2 incubator for 5 hours, 23 nL of compounds dissolved in DMSO, positive and negative controls was transferred to the assay plate by a pintool work station. The plates were incubated at 37 C for 40 hours. The fluorescence intensity were measured at 0h, 8h, 16h, 24h, 32h and 40h time points using ViewLux plate reader during compound treatment.
As to `NNc1nncc2ccccc12`, the Potency result was “inactive”.
In the case of `O=C1CCC(N2C(=O)c3ccccc3C2=O)C(=O)N1` (stereo not given) it was “inactive”.
In the case of `Cc1occc(=O)c1O` it was “inactive”.
`Cc1cccnc1`: the Potency entry is “inactive”.
The same measure for `CC[C@H](C)C(=O)O[C@H]1C[C@@H](C)C=C2C=C[C@H](C)[C@H](CC[C@@H]3C[C@@H](O)CC(=O)O3)[C@H]21`: “inactive”; for `C=CCOC(=O)c1ccccc1C(=O)OCC=C`: “inactive”.
The same measure for `CN(C)CCC(c1ccc(Cl)cc1)c1ccccn1` (stereo not given): “inactive”.
The same measure for `O=C(OCCOCCOC(=O)c1ccccc1)c1ccccc1`: “inactive”; for `COCCCOc1ccnc(CS(=O)c2nc3ccccc3[nH]2)c1C` (stereo not given): “inactive”; for `O=C(CC(C(=O)OC1CCCCC1)S(=O)(=O)O)OC1CCCCC1` (stereo not given): “inactive”.
Take `O=C(O)c1cc(C(=O)O)cc(S(=O)(=O)O)c1`: the Potency entry is “inactive”.
The same measure for `C=CCNC(N)=S`: “inactive”.
Regarding `CCCCCC1=CCCC1=O`, the Potency entry is “inactive”.
The same measure for `O=S(=O)(O)c1ccc2ccccc2c1`: “inactive”; for `CCCCCCCCCCCCCCO`: “inactive”.
In the case of `CCCCCCCCCCCCc1ccccc1` it was “inactive”; in that of `Cc1cc(C)c(C)cc1C`, “inactive”; in that of `ON=C1CCCCC1`, “inactive”.
The same measure for `C[C@H]1C[C@@H]2[C@H]([C@@H](O)C[C@@]3(C)[C@H]2CC[C@]3(O)C(=O)CO)[C@@]2(C)C=CC(=O)C=C12`: “inactive”; for `CCC(O)OC(O)CC` (stereo not given): “inactive”.
`FC(F)(F)c1ccc(Cl)c(Cl)c1`: the Potency entry was “inactive”.
The same measure for `CC(C)(C)[C@@H](O)[C@@H](Cc1ccc(Cl)cc1)n1cncn1`: “inactive”; for `CC1=CC(=O)NS(=O)(=O)O1`: “inactive”; for `CC1=C(C)S(=O)(=O)CCS1(=O)=O`: “inactive”.
In the case of `Cc1ccc(S(N)(=O)=O)cc1` it was “inactive”; in that of `O=C(O)c1cc(O)c(O)c(O)c1`, “inactive”.
In the case of `O=C(O)c1cc(=O)c2c(OCC(O)COc3cccc4oc(C(=O)O)cc(=O)c34)cccc2o1` it was “inactive”.
Turning to `CCCSc1ccc2nc(NC(=O)OC)[nH]c2c1`, the Potency result is “inactive”.
The same measure for `O=C(O)CCCC[C@@H]1SC[C@@H]2NC(=O)N[C@@H]21`: “inactive”; for `COc1ccc(Nc2ccccc2)c(C)c1`: “inactive”; for `CCCCC(CC)COC(=O)C(C#N)=C(c1ccccc1)c1ccccc1` (stereo not given): “inactive”.
With `Cc1cccc(O)c1`, the Potency result was “inactive”.
The same measure for `CCCCC(CC)CO` (stereo not given): “inactive”.
The same measure for `CCCCC(CC)COC(=O)CS` (stereo not given): “inactive”; for `O=S1(=O)CC=CC1`: “inactive”; for `O=C(O)CCCCCCCCCCC(=O)O`: “inactive”.
In the case of `Cc1cnc(C(=O)NCCc2ccc(S(=O)(=O)NC(=O)NC3CCCCC3)cc2)cn1` it was “inactive”; in that of `Oc1cccc2ccccc12`, “inactive”; in that of `CCc1cccc(C)c1N`, “inactive”.
As for `CCN(CC)c1ccc(C(=O)c2ccccc2C(=O)O)c(O)c1`, the Potency result was “inactive”.
